Pf Dd2 growth – qHTS Primary assay for Inhibitors of Plasmodium falciparum Dd2 growth in vitro. P. falciparum Dd2 growth, SYBR Green, 72 h. Potency, µM (series often up to 28.9 µM), for inactives: top-dose activity, negative = inhibition, most hits filed as inhibitors. 120,000 compounds, 4.3% hits; active means well fitted inhibition curve with a large enough effect;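 further: plate controls were DMSO vehicle for no effect and reference drug for full effect; nearly all actives have a fitted effect of over 65% in size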
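Readout: SYBR Green fluorescence, 485 nm excitation, 535 nm emission, after ~16 h lysis at 37C. Before that, Dd2-infected red cells (2.5% hematocrit) grew 72 h with compound, 29 uM top final concentration.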
* marks the source's active call; other numbers are inactive results; i = inactive; [ ] = dose if it differs, or a comment. The full list was thinned out, with hits kept by preference. Potency means the concentration at half of the fitted maximal effect.

SMILES	Pf Dd2 growth
O=C(Nc1ncc(-c2ccccc2)c2c1OCC2)c1cn[nH]c1	39%[44.1 µM]
Cc1ccc2nc(C3CCN(Cc4cccc(Cl)c4)CC3)[nH]c(=O)c2c1	1%
O=C(Nc1ccsc1)O[C@@H]1CO[C@H]2[C@@H]1OC[C@@H]2Nc1nccc(-c2cccc(F)c2)n1	10%
COc1ccc2[nH]cc(CCNC(=O)C3Cn4cccc4C(=O)N3CC(C)C)c2c1 (centres undefined)	i
COc1cccc(C(=O)Nc2cc(-c3ccccc3)no2)c1	-1%
O=C(c1cnco1)N(CC1CCN(Cc2ccccc2F)CC1)CC1CCCO1 (centres undefined)	-14%
Cc1ccc(CN2CCC(CNC(=O)Nc3ccccc3F)CC2)cc1	i
O=C(NC1CCCCCC1)c1ccc2c(c1)sc1nc(-c3ccccc3)cn12	10µM*
COCCS(=O)(=O)c1ncc(CN2CC[C@@H]3CCCC[C@H]3C2)n1Cc1ccccc1	6.3µM*
COc1ccc(-c2nc3c(c(SC)n2)Cc2c(CO)cnc(C)c2O3)cc1	-9%
COCCc1noc([C@@H]2CN(Cc3cccc(OC)n3)C[C@H]2CO)n1	-21%
CCn1nc(C)cc1C(=O)N1CCOC[C@H](Oc2ccc(OC)cc2)C1	i
COc1ccccc1-c1nnc2n1C(C(=O)NCc1ccc(F)cc1)CC2 (centres undefined)	4µM*
COc1ccc(-c2nc(-c3c(C)noc3C)cc3c2cc(-c2ccccc2)n3C)cn1	-26%[44.1 µM]
CC(C)c1cccc(NC(=O)CN2C(=O)C(c3ccccc3)=NC23CCCC3)c1	i
CCOC(=O)C1CCN(c2nc3c(S(=O)(=O)c4ccccc4)nnn3c3ccc(Cl)cc23)CC1	8.9µM*
COCCN1C(=O)c2ccccc2C(C(=O)NCC(C)C)C12CCCC2 (centres undefined)	1%
Cn1cc(-c2ccc(O)c(F)c2)c2nc(COc3ccc(Cl)cc3)cn2c1=O	10µM*
COc1ccccc1-c1nc(C(=O)NC2CC2)n2ccccc12	i
CCNC(=O)C1(c2ccc(NC(=O)C(C)C)cc2)CCCCC1	-13%
O=C(CC1CCCC1)N1CCCCCC1CN1CCOCC1 (centres undefined)	i
CCC1(N2CCN(C(=O)C3COc4ccccc4O3)CC2)CCN(C(=O)NC)C1 (centres undefined)	-4%
CCOC(=O)c1ccc(NC(=O)C2CCCN(c3ncnc4onc(C)c34)C2)cc1 (centres undefined)	7.9µM*
COC(=O)[C@@H]1Cc2c([nH]c3ccccc23)[C@H]2C[C@@H](NC[C@H]3CCCO3)C[C@@H](c3ccccc3F)N21	-9%
CN1CCN(CCCNC(=O)Cn2c(-c3cccs3)cc3cc(Cl)ccc32)CC1	13µM*
SMILES	Pf Dd2 growth
COc1ccccc1C(=O)NC[C@H]1Cn2c(-c3ccc(Cl)cc3)cnc2CO1	11µM*
Cn1ncc2c(C(=O)NCCc3ccc(Cl)cc3)cc(-c3ccc([S+](C)(=O)[O-])cc3)nc21	-19%
COc1cccc(CNC(=O)C2=C(C)C(=O)OC23CCCCCC3)c1	-20%
CCOC(=O)c1c(C)oc2ncnc(NCCc3ccccc3)c12	-6%
Cc1ccn(CC(=O)NCCn2c(C)cnc2C2CC2)n1	i
Nc1cccn2nc(C3CCC3)nc12	-16%
COCCN1C(=O)c2ccccc2C(C(=O)Nc2cc(Cl)ccc2OC)C12CCCC2 (centres undefined)	-20%
COc1ccc(-c2cnc3[nH]cc(CC(=O)Nc4ccc(C(F)(F)F)cc4)c3c2)cc1	i
CCCCN(C)CCCNC(=O)Cn1ncc2c3ccccc3n(Cc3cc(C)ccc3C)c2c1=O	0.45µM*
CCOc1cc(=O)n2c(c1C(=O)Nc1cc(C)ccc1C)CCCC2	12%
COc1cc2c(cc1-c1c(-c3ccccc3)ncn1CCCO)CCC2	13µM*
CCN1CCN(c2ncc3c(n2)CCN(Cc2cccc(F)c2F)C3)CC1	32%[5.79 µM]
COc1cc(OC)c(NC(=O)c2ccc3nc(C(C)C)oc3c2)cc1Cl	-12%
CCN1CCN(CCNC(=O)c2ccc(N3CC4CC(C3)[C@H]3CCCC(=O)N3C4)nc2)CC1 (some centres undefined)	i
CC1(C)[C@H](Cc2cc(CO)on2)C[C@@H]1NC(=O)c1ccco1	1%[44.1 µM]
COc1ccccc1-c1cnc(NC(=O)c2cccnc2)c2c1CCO2	20%[44.1 µM]
C=CCS(=O)(=O)N1CCCC1C(=O)Nc1ccccc1-c1ccc(OC)cc1 (centres undefined)	-5%
Cc1noc2c(-c3ccc(N4CCOCC4)cc3)cc(-c3ccccc3)nc12	i
CCc1cccc(NC(=O)c2c(C)oc3ncnc(N4CCCCC4)c23)c1	-10%
COc1cccc(N2CC(C(=O)N3CCC(C(=O)N4CCOCC4)C3)NC2=O)c1 (centres undefined)	-7%
Cn1ccnc1CNC(=O)C[C@@H]1C[C@H]2O[C@H](CNC3CCC3)[C@@H](O)[C@H]2O1	23%[44.1 µM]
CO[C@H]1C(=O)N(C(C)C)[C@H]1C1CCN(C(=O)c2cccc(C#N)c2)CC1	13%
Cc1cc(CNC(=O)[C@@H]2CCC[C@@H](NC(=O)c3cccnc3)CN(C)C(=O)C2)no1	13%[44.1 µM]
